Laboratory results published in article PMC12820563, “FoxP3 forms a head-to-head dimer in vivo and stabilizes its multimerization on adjacent microsatellites”.
Over roughly 16,000 sequences, “rpm ratio (pull-down/input)” has its median near 0.5; the highest 2% begin near 5.5. This is one part of a sample in which the highest values are shown more often than they occur.

Molecular target: T1, MBP-FoxP3dN (Mus musculus, UniProt Q99JB6 188-423)
T1 sequence: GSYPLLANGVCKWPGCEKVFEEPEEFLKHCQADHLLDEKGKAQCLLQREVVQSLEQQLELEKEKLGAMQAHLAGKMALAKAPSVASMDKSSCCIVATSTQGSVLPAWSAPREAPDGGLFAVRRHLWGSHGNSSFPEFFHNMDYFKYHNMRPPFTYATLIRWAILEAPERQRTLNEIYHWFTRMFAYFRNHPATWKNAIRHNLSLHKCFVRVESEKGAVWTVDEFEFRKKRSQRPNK
Assay: PD-seq (MBP pull-down with sequencing); 20 mM Tris-HCl pH 7.5, 100 mM NaCl, 1.5 mM MgCl2, 0.4 uM protein, 0.1 uM dsDNA library, 30 min, room temperature, amylose pull-down; high values mean tight binding
Conditions: protein: recombinant; tags: His6-MBP; chain copies: 2; dsDNA, one strand shown
In short: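 The N-terminus-lacking fragment of mouse FoxP3 or FoxP1 carried a His6-MBP tag and was expressed in E. coli. At 0.4 µM it was incubated with 0.1 µM Klenow-filled degenerate double-stranded DNA library for 30 min at room temperature in Tris pH 7.5 buffer with NaCl and MgCl2, and complexes were caught on amylose resin, washed three times, released with proteinase K, PCR-barcoded and Illumina-sequenced. Binding is reads-per-million enrichment of pull-down over input with replicates pooled.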

**Q.** Which binding signal does the source give for “GATGATTGTTCTCCCAGCTGATGAATTGTGTCCCTCGAGTAAACAAATTTTCCTAATCTTTCTGTTCAAGCGCCATCTAC” here?
**A.** The binding signal was 2.1 RPM ratio (pull-down/input).

**Q.** Which binding signal does the source give for “GATGATTGTTCTCCCAGCTGATGAATTCTTCGCATCGAGTAAACAAATTTTCCTAATCTTTCTGTTCAAGCGCCATCTAC” here?
**A.** The binding signal was 0.708 RPM ratio (pull-down/input).

**Q.** With “GATGATTGTTCTCCCAGCTGATGAATTGTATGGGTCGAGTAAACAAATTTTCCTAATCTTTCTGTTCAAGCGCCATCTAC” as the sequence, how does the binding signal read?
**A.** The binding signal was 1.19 RPM ratio (pull-down/input).

**Q.** “GATGATTGTTCTCCCAGCTGATGAATTTAAACGCTCGAGTAAACAAATTTTCCTAATCTTTCTGTTCAAGCGCCATCTAC” was tested. Which binding signal did it give?
**A.** Its binding signal is 0.381 RPM ratio (pull-down/input).

**Q.** How did the binding signal turn out when “GATGATTGTTCTCCCAGCTGATGAATTTGGTGCTTCGAGTAAACAAATTTTCCTAATCTTTCTGTTCAAGCGCCATCTAC” was run?
**A.** The binding signal was 1.59 RPM ratio (pull-down/input).

**Q.** Which binding signal does the source give for “GATGATTGTTCTCCCAGCTGATGAATTTCCTGCATCGAGTAAACAAATTTTCCTAATCTTTCTGTTCAAGCGCCATCTAC” here?
**A.** The binding signal was 0.719 RPM ratio (pull-down/input).

**Q.** For “GATGATTGTTCTCCCAGCTGATGAATTTATTGGTTCGAGTAAACAAATTTTCCTAATCTTTCTGTTCAAGCGCCATCTAC”, which binding signal is on record?
**A.** Its binding signal is 5.89 RPM ratio (pull-down/input).

**Q.** How did the binding signal turn out when “GATGATTGTTCTCCCAGCTGATGAATTGTGCATTTCGAGTAAACAAATTTTCCTAATCTTTCTGTTCAAGCGCCATCTAC” was run?
**A.** Its binding signal is 7.44 RPM ratio (pull-down/input).

**Q.** “GATGATTGTTCTCCCAGCTGATGAATTGTCCTCCTCGAGTAAACAAATTTTCCTAATCTTTCTGTTCAAGCGCCATCTAC” was tested. Which binding signal did it give?
**A.** The binding signal was 0.37 RPM ratio (pull-down/input).

**Q.** With “GATGATTGTTCTCCCAGCTGATGAATTGACTATGTCGAGTAAACAAATTTTCCTAATCTTTCTGTTCAAGCGCCATCTAC” as the sequence, how does the binding signal read?
**A.** The binding signal was 0.449 RPM ratio (pull-down/input).

**Q.** How did the binding signal turn out when “GATGATTGTTCTCCCAGCTGATGAATTAAATACATCGAGTAAACAAATTTTCCTAATCTTTCTGTTCAAGCGCCATCTAC” was run?
**A.** The binding signal was 0.687 RPM ratio (pull-down/input).

**Q.** With “GATGATTGTTCTCCCAGCTGATGAATTATTTTGCTCGAGTAAACAAATTTTCCTAATCTTTCTGTTCAAGCGCCATCTAC” as the sequence, how does the binding signal read?
**A.** Its binding signal is 0.946 RPM ratio (pull-down/input).

**Q.** “GATGATTGTTCTCCCAGCTGATGAATTGTTGTCCTCGAGTAAACAAATTTTCCTAATCTTTCTGTTCAAGCGCCATCTAC” was tested. Which binding signal did it give?
**A.** The binding signal was 5.63 RPM ratio (pull-down/input).

**Q.** “GATGATTGTTCTCCCAGCTGATGAATTCCGACTCTCGAGTAAACAAATTTTCCTAATCTTTCTGTTCAAGCGCCATCTAC” was tested. Which binding signal did it give?
**A.** Its binding signal is 2.16 RPM ratio (pull-down/input).

**Q.** For “GATGATTGTTCTCCCAGCTGATGAATTCAGCATGTCGAGTAAACAAATTTTCCTAATCTTTCTGTTCAAGCGCCATCTAC”, which binding signal is on record?
**A.** Its binding signal is 4.71 RPM ratio (pull-down/input).

**Q.** How did the binding signal turn out when “GATGATTGTTCTCCCAGCTGATGAATTCAAGCATTCGAGTAAACAAATTTTCCTAATCTTTCTGTTCAAGCGCCATCTAC” was run?
**A.** Its binding signal is 4.27 RPM ratio (pull-down/input).

**Q.** For “GATGATTGTTCTCCCAGCTGATGAATTTAGATTCTCGAGTAAACAAATTTTCCTAATCTTTCTGTTCAAGCGCCATCTAC”, which binding signal is on record?
**A.** Its binding signal is 0.815 RPM ratio (pull-down/input).

**Q.** With “GATGATTGTTCTCCCAGCTGATGAATTATTATTATCGAGTAAACAAATTTTCCTAATCTTTCTGTTCAAGCGCCATCTAC” as the sequence, how does the binding signal read?
**A.** The binding signal was 1.99 RPM ratio (pull-down/input).

**Q.** With “GATGATTGTTCTCCCAGCTGATGAATTGGGGCATTCGAGTAAACAAATTTTCCTAATCTTTCTGTTCAAGCGCCATCTAC” as the sequence, how does the binding signal read?
**A.** Its binding signal is 4.3 RPM ratio (pull-down/input).

**Q.** With “GATGATTGTTCTCCCAGCTGATGAATTTAGTAAATCGAGTAAACAAATTTTCCTAATCTTTCTGTTCAAGCGCCATCTAC” as the sequence, how does the binding signal read?
**A.** Its binding signal is 0.439 RPM ratio (pull-down/input).

**Q.** How did the binding signal turn out when “GATGATTGTTCTCCCAGCTGATGAATTTTCGGCATCGAGTAAACAAATTTTCCTAATCTTTCTGTTCAAGCGCCATCTAC” was run?
**A.** Its binding signal is 0.816 RPM ratio (pull-down/input).

**Q.** How did the binding signal turn out when “GATGATTGTTCTCCCAGCTGATGAATTTCTGTCCTCGAGTAAACAAATTTTCCTAATCTTTCTGTTCAAGCGCCATCTAC” was run?
**A.** Its binding signal is 0.313 RPM ratio (pull-down/input).

**Q.** How did the binding signal turn out when “GATGATTGTTCTCCCAGCTGATGAATTATGCGCCTCGAGTAAACAAATTTTCCTAATCTTTCTGTTCAAGCGCCATCTAC” was run?
**A.** Its binding signal is 2.82 RPM ratio (pull-down/input).

**Q.** “GATGATTGTTCTCCCAGCTGATGAATTTGTTTTATCGAGTAAACAAATTTTCCTAATCTTTCTGTTCAAGCGCCATCTAC” was tested. Which binding signal did it give?
**A.** Its binding signal is 6.46 RPM ratio (pull-down/input).

**Q.** Which binding signal does the source give for “GATGATTGTTCTCCCAGCTGATGAATTACAGCATTCGAGTAAACAAATTTTCCTAATCTTTCTGTTCAAGCGCCATCTAC” here?
**A.** The binding signal was 5.18 RPM ratio (pull-down/input).

**Q.** Which binding signal does the source give for “GATGATTGTTCTCCCAGCTGATGAATTGTATAACTCGAGTAAACAAATTTTCCTAATCTTTCTGTTCAAGCGCCATCTAC” here?
**A.** Its binding signal is 0.812 RPM ratio (pull-down/input).

**Q.** For “GATGATTGTTCTCCCAGCTGATGAATTCTGCATGTCGAGTAAACAAATTTTCCTAATCTTTCTGTTCAAGCGCCATCTAC”, which binding signal is on record?
**A.** The binding signal was 5.95 RPM ratio (pull-down/input).

**Q.** Which binding signal does the source give for “GATGATTGTTCTCCCAGCTGATGAATTGTCTATTTCGAGTAAACAAATTTTCCTAATCTTTCTGTTCAAGCGCCATCTAC” here?
**A.** Its binding signal is 1.18 RPM ratio (pull-down/input).

**Q.** “GATGATTGTTCTCCCAGCTGATGAATTTTAGCATTCGAGTAAACAAATTTTCCTAATCTTTCTGTTCAAGCGCCATCTAC” was tested. Which binding signal did it give?
**A.** Its binding signal is 5.97 RPM ratio (pull-down/input).

**Q.** With “GATGATTGTTCTCCCAGCTGATGAATTTCTAATTTCGAGTAAACAAATTTTCCTAATCTTTCTGTTCAAGCGCCATCTAC” as the sequence, how does the binding signal read?
**A.** The binding signal was 0.301 RPM ratio (pull-down/input).

**Q.** For “GATGATTGTTCTCCCAGCTGATGAATTATTGTTATCGAGTAAACAAATTTTCCTAATCTTTCTGTTCAAGCGCCATCTAC”, which binding signal is on record?
**A.** Its binding signal is 3.55 RPM ratio (pull-down/input).

**Q.** How did the binding signal turn out when “GATGATTGTTCTCCCAGCTGATGAATTTCGTCCCTCGAGTAAACAAATTTTCCTAATCTTTCTGTTCAAGCGCCATCTAC” was run?
**A.** Its binding signal is 0.799 RPM ratio (pull-down/input).

**Q.** Which binding signal does the source give for “GATGATTGTTCTCCCAGCTGATGAATTGTAAACGTCGAGTAAACAAATTTTCCTAATCTTTCTGTTCAAGCGCCATCTAC” here?
**A.** Its binding signal is 0.874 RPM ratio (pull-down/input).

**Q.** For “GATGATTGTTCTCCCAGCTGATGAATTTTTTTGTTCGAGTAAACAAATTTTCCTAATCTTTCTGTTCAAGCGCCATCTAC”, which binding signal is on record?
**A.** The binding signal was 0.472 RPM ratio (pull-down/input).

**Q.** How did the binding signal turn out when “GATGATTGTTCTCCCAGCTGATGAATTTATTTACTCGAGTAAACAAATTTTCCTAATCTTTCTGTTCAAGCGCCATCTAC” was run?
**A.** The binding signal was 6.74 RPM ratio (pull-down/input).

**Q.** “GATGATTGTTCTCCCAGCTGATGAATTATTCGCATCGAGTAAACAAATTTTCCTAATCTTTCTGTTCAAGCGCCATCTAC” was tested. Which binding signal did it give?
**A.** The binding signal was 1.12 RPM ratio (pull-down/input).

**Q.** With “GATGATTGTTCTCCCAGCTGATGAATTGTGCATGTCGAGTAAACAAATTTTCCTAATCTTTCTGTTCAAGCGCCATCTAC” as the sequence, how does the binding signal read?
**A.** The binding signal was 7.05 RPM ratio (pull-down/input).

**Q.** With “GATGATTGTTCTCCCAGCTGATGAATTCAACACCTCGAGTAAACAAATTTTCCTAATCTTTCTGTTCAAGCGCCATCTAC” as the sequence, how does the binding signal read?
**A.** The binding signal was 0.553 RPM ratio (pull-down/input).

**Q.** Which binding signal does the source give for “GATGATTGTTCTCCCAGCTGATGAATTCGATATTTCGAGTAAACAAATTTTCCTAATCTTTCTGTTCAAGCGCCATCTAC” here?
**A.** Its binding signal is 1.79 RPM ratio (pull-down/input).

**Q.** How did the binding signal turn out when “GATGATTGTTCTCCCAGCTGATGAATTCTGCCATTCGAGTAAACAAATTTTCCTAATCTTTCTGTTCAAGCGCCATCTAC” was run?
**A.** The binding signal was 4.97 RPM ratio (pull-down/input).
